Assay results published in PubChem BioAssay AID2778 (National Center for Advancing Translational Sciences (NCATS), 2010).
Inconclusive results are not listed. Activity calls are given as the source filed them. Calls follow the shape of the dose curve; as a rule, active = well fitted inhibition curve with a large enough effect; inconclusive = small, poorly fitted or top-dose-only effect, or effect the other way; inactive = flat fitted curve, though single readings scatter.

biological target: Menin (Homo sapiens) (UniProt O00255); assay: Confirmation of Inhibitors Targeting the Menin-MLL Interaction in MLL Related Leukemias: Confirmation in an HTRF (commercial TR-FRET) Assay using His-tagged menin and biotin-labeled MLL peptide; conditions: His-menin / biotin-MLL peptide binding; series mostly up to 126 µM
How it was run: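 Compounds were incubated 1 hr at ambient with a preformed His6-menin (200 nM)/biotinylated MLL-w.t. peptide (80 nM) complex in Tris pH 7.5 buffer; anti-His Eu-cryptate (3.5 nM) and SA-XL665 (10 nM) added, TR-FRET read after 1h.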
Potency is read from the fitted curve at half-maximal effect.

Chain of Menin (Homo sapiens) (O00255 whole entry, looked up): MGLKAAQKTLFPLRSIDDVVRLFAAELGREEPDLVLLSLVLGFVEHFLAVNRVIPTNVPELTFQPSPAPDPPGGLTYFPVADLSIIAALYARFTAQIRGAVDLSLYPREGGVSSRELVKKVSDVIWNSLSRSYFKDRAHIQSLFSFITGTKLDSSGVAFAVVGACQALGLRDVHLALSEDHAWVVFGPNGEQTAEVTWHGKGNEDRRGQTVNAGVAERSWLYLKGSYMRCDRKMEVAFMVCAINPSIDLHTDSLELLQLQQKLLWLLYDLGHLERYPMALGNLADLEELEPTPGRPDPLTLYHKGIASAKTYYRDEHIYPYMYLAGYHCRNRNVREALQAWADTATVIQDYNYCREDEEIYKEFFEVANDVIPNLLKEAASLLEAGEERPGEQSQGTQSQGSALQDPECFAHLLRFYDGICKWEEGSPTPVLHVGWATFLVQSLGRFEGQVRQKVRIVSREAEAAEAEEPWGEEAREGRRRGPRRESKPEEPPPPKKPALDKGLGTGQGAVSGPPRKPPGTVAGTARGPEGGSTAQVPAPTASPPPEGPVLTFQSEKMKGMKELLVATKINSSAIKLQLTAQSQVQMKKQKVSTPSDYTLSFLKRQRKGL

Potency, active:
CCc1cc2c(N3CCN(c4nnc(CC)s4)CC3)ncnc2s1 25.1 µM, COc1ccc2[nH]c3c(C)c4ccncc4c(C)c3c2c1 89.1 µM, CCc1cc2c(N3CCN(C(=O)c4ccco4)CC3)ncnc2s1 100 µM

Potency, inactive:
CCN1C(=O)c2ccccc2S(=O)(=O)c2ccc(C(=O)NCCCN(CC(C)C)CC(C)C)cc21, Cc1ccc(/C=C2\SC(=S)N(CC(=O)Nc3ncc(Cc4ccccc4Cl)s3)C2=O)cc1, COc1ccc(CN2CCN(C(C)C(=O)N(C)Cc3cccc(F)c3)CC2)cc1OC (stereo not given), c1ccc2c(c1)NCC1CCCN21 (stereo not given), Oc1ccc(Nc2ncnc3c2oc2ccccc23)cc1, COc1cc(O)c(C(=O)c2ccccc2)cc1O, O=C(CSc1nnc(-c2c[nH]c3ccccc23)o1)N1c2ccccc2CCc2ccccc21, O=C(CCC1CCCCC1)NCCN1C2=NC[C@H](Cc3ccc(O)cc3)N2C[C@H]1Cc1ccc(O)cc1, CCOC(=O)N1CCN(CCC(=O)c2ccc(Br)cc2)CC1, COCCNC(=O)C(OC(=O)c1nsc(Cl)c1Cl)C(C)C (stereo not given), CCOC(=O)c1cnc2ccc(OC)cc2c1Nc1ccc(N2CCN(C)CC2)cc1, COc1ccc(/C=C(\C#N)C(=O)NCc2ccccc2)cc1, CN[C@H]1[C@H](O)[C@@H](O[C@@H]2[C@H](O)[C@@H](O[C@H]3OC(CN)=CC[C@H]3N)[C@@H](N)C[C@H]2N)OC[C@@]1(C)O, O=C1C(=O)c2ncccc2-c2cccnc21, CSC[C@@H]1NC(=S)N(c2ccc(C)cc2)C1=O, Oc1ccc2ccccc2c1N=Nc1nccs1, CCCC(=O)Nc1cccc(NC(=O)c2ccc([N+](=O)[O-])cc2Cl)c1, O=C(CSc1nnnn1-c1ccc(O)cc1)N1N=C(c2ccc3ccccc3c2)CC1c1ccccc1 (stereo not given), O=C(Nc1nnc(SCc2ccc(F)cc2)s1)c1ccc2c(c1)C(=O)N(c1ccccc1Cl)C2=O, CCCCn1c(SCC(=O)NCc2ccc(OC)c(C(=O)O)c2)nc2cc(S(N)(=O)=O)ccc21, CN(CCOc1ccc(Cl)cc1)CC(O)c1ccccc1 (stereo not given), Cc1ccc(F)c(C2C3C=CCC(C)C3C(=O)N2Cc2ccccc2)c1 (stereo not given), O=C1C(Cl)=C(NC(=O)c2ccccc2)C(=O)C(Cl)=C1NC(=O)c1ccccc1, NC(=O)c1ccc(NC(=O)c2cncn2-c2ccccc2)cc1, CCOC(=O)C1CCN(CC(O)COCc2ccccc2)CC1 (stereo not given), CCc1ccccc1NC(=O)COc1cccc(-n2cnnn2)c1, O=C(NC1CCN(c2ncccn2)CC1)c1c(F)cccc1F, COc1ccc(Cn2nnnc2C(c2ccccc2)N2CCN(C3CCCC3)CC2)cc1 (stereo not given), O=C(N/N=C/c1cn(-c2ccccc2)nc1-c1cc2ccccc2o1)c1ccccc1Br, Cc1ccc(-c2cc(C(=O)Nc3cc(C)ccc3O)no2)cc1, COC(=O)C1[C@H]2SC(C)(C)C(C(=O)OC)N2C(=O)N1Cc1nc2ccccc2s1 (stereo not given in full), CCOc1cc(C(c2c(C)[nH][nH]c2=O)c2c(C)[nH][nH]c2=O)cc(Br)c1OC
